This passage reports activation results from PubChem BioAssay AID567 (The Scripps Research Institute Molecular Screening Center, 2006).

About 370 (0.57%) of roughly 65,000 compounds were called active. The list comes from a sample in which actives are over-represented; it also holds similar structures and randomly drawn compounds. Unmarked numbers belong to inactive results.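 How the source made its calls: active means activation above the screen-wide mean activation plus 3 SD (cut at about 19% in these data); inactive means the rest.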

This test deals with 5-hydroxytryptamine receptor 1A (Homo sapiens) (UniProt P08908). The test is described as follows: human 5-HT1a receptor agonists, primary screen, cell-based, CHO, Ga15 NFAT-bla reporter (AID 567).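 Further: 0% = DMSO wells and 100% = 5-CT at EC100.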 The following applies: CHO 5-HT1a Ga15 NFAT-bla reporter, FRET ratio; at 10 µM; hits give high values.
5-hydroxytryptamine receptor 1A (Homo sapiens), sequence (P08908 whole entry, looked up): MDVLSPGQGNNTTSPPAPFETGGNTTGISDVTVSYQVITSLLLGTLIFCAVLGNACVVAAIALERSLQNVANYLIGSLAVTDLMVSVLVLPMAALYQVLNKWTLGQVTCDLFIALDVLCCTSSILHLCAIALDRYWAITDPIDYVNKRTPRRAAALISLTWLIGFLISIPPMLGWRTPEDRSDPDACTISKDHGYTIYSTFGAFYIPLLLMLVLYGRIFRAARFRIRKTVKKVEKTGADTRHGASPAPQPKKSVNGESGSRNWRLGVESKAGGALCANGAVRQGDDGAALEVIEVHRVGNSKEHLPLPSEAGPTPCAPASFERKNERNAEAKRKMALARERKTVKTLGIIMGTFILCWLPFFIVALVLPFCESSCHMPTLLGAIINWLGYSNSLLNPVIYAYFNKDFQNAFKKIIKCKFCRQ
For `CC1(C)C(c2ccccc2)=NC(c2cccnc2)=[N+]1[O-]`, the activation was 49.7% (active).
With `Fc1cccc(F)c1CN1CCN(Cc2c(F)cccc2F)CC1`, the activation was -2.86%.
As for `Cc1ccc2c(c1)C1CN(C)CCC1N2C(=O)Cn1nnc(-c2ccccc2F)n1` (stereo not given), the figure is 1.76%; as for `CCc1cccc2c(C#N)cn(CC(=O)N3CCOCC3)c12`, 60.2% (active).
As for `O=C(c1cc2nc(-c3ccccc3)cc(-c3ccccc3)n2n1)N1CCC2(CC1)OCCO2`, the figure is 0.72%.
As for `COC(=O)C(O)(c1ccc(NC(=O)c2ccco2)c(OC)c1)C(F)(F)F` (stereo not given), the figure is -0.22%; as for `CCOC(=O)C1CN(C)CCC1=O` (stereo not given), -3.2%; as for `Cc1ccc(Cn2nnnc2CN2CCC(n3nnc4ccccc43)CC2)cc1`, -1.46%.
For `CC(=O)N1CN2CN(C(C)=O)CC(C(=O)c3ccc(Br)cc3)(C2)C1`, the activation is 0.98%.
As for `O=C(c1cc(-c2ccncc2)nc2ccccc12)N1CCC2(CC1)OCCO2`, the figure is -2.03%.
As for `Cc1cccc(-n2c(C)nc3cc(C(=O)N4CCC5(CC4)OCCO5)ccc32)c1`, the figure is 27.3% (active); as for `O=C(O)C1CSC(c2cccnc2)N1` (stereo not given), -3.3%; as for `CC(=O)N(C1=NCCCS1)c1ccccc1F`, -0.07%.
On to `CN1CCN(Cc2ccccc2C(F)(F)F)CC1`, for which the activation is -1.3%.
As for `COC(=O)C(c1ccccc1)N1CCCCCC1` (stereo not given), the figure is 1.53%.
